Source: PubChem BioAssay (NCI)
The panel holds about 83,000 compounds, 20% with a hit somewhere; the sample as a whole holds those more often.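 Percent growth is the endpoint: 0 to 100 indicates growth inhibition (40 means 60% inhibition), 0 means no net growth, and negative values indicate cell death.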 Unmarked numbers belong to inactive results. Active and inactive are the calls of the source. Rule for the calls: active = growth percent below 10; inactive = the rest.

system: MOLT-4 leukemia; assay: NCI-60 one-dose screen, 48 h (100 = growth as untreated, 0 = no growth, -100 = all killed); details: 10 µM unless noted

Question: Which growth does the source give for `C=C(C=O)[C@@H]1CC[C@]2(C)[C@H](CC=C3[C@H]4[C@@H](C)[C@H](C)CC[C@]4(C(=O)OC)CC[C@]32C)[C@@]1(C)CCC#N` here?
Answer: 1.4% (active)

Question: Which growth does the source give for `COc1ccc([C@@H]2c3[nH]c4ccccc4c3C[C@H]3C(=O)N(C4CCN(CC5CCCCC5)CC4)CC(=O)N23)c(OC)c1` here?
Answer: 46.1%

Question: `c1ccc(C(c2nc3ncncc3[nH]2)N2CSc3nc4ncncc4n3C2)cc1` (configuration not stated) was tested. Which growth did it give?
Answer: 23.8%

Question: `Cc1occc1-c1nc2s/c(=C/c3ccc(-c4cc(C(F)(F)F)ccc4Cl)o3)c(=O)n2n1` was tested. Which growth did it give?
Answer: 113%

Question: How did the growth turn out when `CNCc1cccc2c1OCCCCCCC(C)(O)CC(C)(C)S(=O)(=O)c1ccc(cc1)-c1cnc(N)c(n1)C(=O)N2` (configuration not stated) was run?
Answer: 2.61% (active)

Question: For `CS(=O)(=O)c1ncc(-c2ccccc2)cn1`, which growth is on record?
Answer: 97.2%

Question: With `CCOC(=O)c1c(N)c(C#N)cn1-c1cc(OC)c(OC)c(OC)c1` as the compound, how does the growth read?
Answer: 102%

Question: Which growth does the source give for `CCCCCc1ccc(S(=O)(=O)Nc2cc(-c3csc(NC(=O)CN4CCN(C)CC4)n3)ccc2OC)cc1` here?
Answer: -5.31% (active)

Question: With `Cc1nc2ncc(-c3ccc4ncnc(NCc5ccccc5)c4c3)cc2[nH]1` as the compound, how does the growth read?
Answer: 45.2%

Question: For `C=C(C=O)[C@@H]1CC[C@]2(COC(C)=O)CC[C@]3(C)C(CC[C@@H]4[C@@]5(C)CC[C@H](OC(C)=O)C(C)(C)[C@@H]5CC[C@]43C)[C@@H]12` (some centres not stated), which growth is on record?
Answer: -18.1% (active)

Question: For `Cc1ccc(S(=O)(=O)N(CC[C@@H]2C[C@H]2c2cc3ccccc3o2)S(=O)(=O)c2ccc(C)cc2)cc1`, which growth is on record?
Answer: 88.8%

Question: `COC(=O)c1ccc(NC2=C/C(=N/S(=O)(=O)c3ccc(C(=O)O)cc3)c3ccccc3C2=O)cc1` was tested. Which growth did it give?
Answer: -15% (active)

Question: With `O=C(CCn1c[n+](CC(=O)c2ccc(F)cc2)c2ccccc21)Nc1cccc2cccnc12` as the compound, how does the growth read?
Answer: 65.2%

Question: `CC1(C)CC[C@]2(C(=O)O)CC[C@]3(C)C(=CC[C@@H]4[C@@]5(C)CC/C(=N\OCCC#N)C(C)(C)[C@@H]5CC[C@]43C)[C@@H]2C1` was tested. Which growth did it give?
Answer: 101%

Question: For `COc1ccc([C@@H]2[C@@H](O)C(=O)N2c2cc(OC)c(OC)c(OC)c2)cc1F`, which growth is on record?
Answer: 15.8%

Question: With `CCOC(=O)c1c(Nc2ccccc2)nn2c(-c3ccccc3)ccnc12` as the compound, how does the growth read?
Answer: 87.1%

Question: For `Cc1cc(C)c2sc(=O)n(Cc3nnc(SCCC(=O)O)o3)c2n1`, which growth is on record?
Answer: 90.6%

Question: `Cc1ccc(NC(=O)N[C@@H](Cc2cc(F)cc(F)c2)C(=O)NC2C(=O)N3C[C@H](O)C[C@H]3C(=O)N3CCCC[C@H]3C(=O)N[C@@H](CO)C(=O)N3C[C@H](C)C[C@H]3C(=O)O[C@H]2C)c(F)c1` (some centres not stated) was tested. Which growth did it give?
Answer: 54.5%

Question: Which growth does the source give for `C#C[C@]1(O)CC[C@H]2[C@@H]3CC=C4c5sc(-c6ccc7c(c6)OCO7)nc5CC[C@]4(C)[C@H]3CC[C@@]21C` here?
Answer: 8.06% (active)

Question: How did the growth turn out when `CCCCCc1ccc(S(=O)(=O)Nc2cccc(-c3csc(NC(=O)CN4CCN(C)CC4)n3)c2)cc1` was run?
Answer: 20.8%

Question: For `CCCn1cnc2c(c1=N)C(c1ccc(F)cc1)c1sc3c(CC)cccc3c1O2` (configuration not stated), which growth is on record?
Answer: 9.49% (active)

Question: For `O=C(NCCn1ccnc1)c1ccc(-c2nc3ccc4[nH]ncc4c3c3c2CCCC3)cc1`, which growth is on record?
Answer: 29.1%

Question: Which growth does the source give for `COc1cccc(O)c1/C=C(/C)c1ccc2c(OC)cccc2[o+]1` here?
Answer: 107%

Question: For `NS(=O)(=O)c1ccc(-n2cc(CN3CCCCC3)nn2)cc1`, which growth is on record?
Answer: 98.5%

Question: For `O=S(=O)(NCCNc1nccc(-n2cnc3ccccc32)n1)c1ccc(Cl)cc1`, which growth is on record?
Answer: 103%

Question: For `COC(=O)C1(C)CCC[C@]2(C)[C@H]3C[C@H]4C(C(C)C)=C[C@]3(CC[C@@H]12)[C@H]1[C@@H]4[C@@H](OC(=O)c2ccco2)CC[C@@H]1OC(=O)c1ccco1` (some centres not stated), which growth is on record?
Answer: 103%

Question: How did the growth turn out when `CCCn1cnc2c(c1=N)C(c1ccc(OC)cc1)c1sc3c(C)cccc3c1O2` (configuration not stated) was run?
Answer: 17%

Question: With `COc1cc(-c2nn(C(C)(C)C)cc2-c2ccnc(NCCCNS(=O)(=O)c3cccc(F)c3)n2)ccc1Cl` as the compound, how does the growth read?
Answer: 44%

Question: For `CC1(C)CC[C@]2(CN)CC[C@]3(C)C(=CC[C@@H]4[C@@]5(C)CCCNC(C)(C)[C@@H]5CC[C@]43C)[C@H]2C1`, which growth is on record?
Answer: 82.8%

Question: `NC(=O)c1cccc(C#CCNC[C@H]2C[C@@H](n3ccc4c(Cl)ncnc43)[C@H](O)[C@@H]2O)c1` was tested. Which growth did it give?
Answer: 114%

Question: With `NC(N)=Nc1ccc(Oc2cccc(Nc3cccc(C(F)(F)F)c3)c2)cn1` as the compound, how does the growth read?
Answer: 0.007% (active)

Question: Which growth does the source give for `O=C(CSc1nc2ccccc2c(=O)n1-c1ccccc1)Nc1cccc(C(=O)/C=C/c2ccccc2)c1` here?
Answer: 88.6%

Question: For `COc1ccc(/C(N)=N/C(N)=N/c2nc3ccccc3s2)cc1`, which growth is on record?
Answer: 74.6%

Question: With `Cc1cccc(/C=C/C(=O)Nc2ncc(Cc3cccc(C)c3)s2)c1` as the compound, how does the growth read?
Answer: 22%

Question: Which growth does the source give for `COc1c(N2CC3CCCNC3C2)c(F)cc2c(=O)c(C(=O)N/N=C/c3ccc(Br)cc3)cn(C3CC3)c12` (configuration not stated) here?
Answer: 54.9%

Question: Which growth does the source give for `O=C(c1ccc(O)cc1)[C@@H]1CN[C@@]2(C(=O)Nc3ccccc32)[C@H]1c1ccc(F)cc1` here?
Answer: 90.5%

Question: For `Nc1nc(Nc2ccccc2SSc2ccccc2Nc2nc(N)nc(-c3ccc4ccccc4c3)n2)nc(-c2ccc3ccccc3c2)n1`, which growth is on record?
Answer: 62.5%
